From PubChem BioAssay (NCI) come the findings set out here.

What all share (test): NCI-60 one-dose screen, 48 h (100 = growth as untreated, 0 = no growth, -100 = all killed)
One assay concerns DU-145 prostate. The conditions noted are these: 10 µM unless noted.
For the next assay, the system named is K-562 leukemia. The conditions noted are these: 10 µM unless noted.
For the next assay, the system named is MALME-3M melanoma. To be noted: 10 µM unless noted.
Another assay has as its system MDA-MB-231 breast. To be noted: 10 µM unless noted.
Another assay relates to RXF 393 renal. To be noted: 10 µM unless noted.
The subject of the next assay is SF-268 CNS. The conditions noted are these: 10 µM unless noted.
The next assay has as its system SF-295 CNS. To be noted: 10 µM unless noted.
For a further assay, the system named is SF-539 CNS. To be noted: 10 µM unless noted.
In the next assay the test system is UACC-257 melanoma. To be noted: 10 µM unless noted.
The next assay concerns M14 melanoma. The conditions noted are these: 10 µM unless noted.
For a further assay, the system named is HCT-15 colon. To be noted: 10 µM unless noted.
A further assay has as its system HT29 colon. To be noted: 10 µM unless noted.
Another assay concerns SNB-19 CNS. To be noted: 10 µM unless noted.
A further assay relates to U251 CNS. The conditions noted are these: 10 µM unless noted.
The next assay relates to PC-3 prostate. To be noted: 10 µM unless noted.
A further assay concerns SK-MEL-5 melanoma. The conditions noted are these: 10 µM unless noted.
The subject of another assay is UACC-62 melanoma. To be noted: 10 µM unless noted.
The next assay relates to LOX IMVI melanoma. The conditions noted are these: 10 µM.
The next assay relates to SK-MEL-28 melanoma. The conditions noted are these: 10 µM unless noted.
The subject of a further assay is SNB-75 CNS. The conditions noted are these: 10 µM unless noted.

Molecules are shown by their SMILES. The panel holds about 83,000 compounds, 20% with a hit somewhere; the sample as a whole holds those more often.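 Single-dose data. Exposure time 48 hours. Values below 10 considered active.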 Values without a mark were called inactive. Active and inactive are the calls of the source.

Turning to `Cn1cc(-c2cc3nc(-c4cn(C)c5ncc(Br)cc45)cc(N)n3n2)c2cc(Cl)ccc21`, the growth in the assay with DU-145 prostate was -58.3% (active); in the assay on K-562 leukemia, -29.2% (active); in the assay with MALME-3M melanoma, -91.9% (active); in the assay with MDA-MB-231 breast, -85.5% (active); in the assay on RXF 393 renal it was -64.4% (active); in the assay with SF-268 CNS it was 20.1%. The growth with SF-295 CNS was -72.5% (active); in the assay on SF-539 CNS it was -96.9% (active); in the assay on UACC-257 melanoma it was -82.7% (active); in the assay with M14 melanoma, -86.8% (active); in the assay with HCT-15 colon, -77.6% (active); with HT29 colon, -89.2% (active). Moreover, the growth in the assay on SNB-19 CNS was -74.2% (active); in the assay with U251 CNS, -67.9% (active); in the assay with PC-3 prostate it was -62.5% (active); in the assay with SK-MEL-5 melanoma, -77.1% (active); in the assay on UACC-62 melanoma, -96% (active); in the assay on LOX IMVI melanoma, -95.1% (active). The growth in the assay with SK-MEL-28 melanoma was -90.7% (active).
Consider `COc1cc(NC(=O)c2cccc(C3CCc4c(cc(OC)c(OC)c4OC)O3)c2)cc(OC)c1OC` (centres undefined), for which the growth in the assay on DU-145 prostate was 11.6%; with K-562 leukemia, 15%; with MALME-3M melanoma, 21%; in the assay with MDA-MB-231 breast, 28.3%; in the assay with RXF 393 renal, 47.4%; in the assay on SF-268 CNS, 73.1%. Also, the growth in the assay on SF-295 CNS is 8.61% (active); in the assay with SF-539 CNS, -8.73% (active); in the assay with UACC-257 melanoma, 33.7%; in the assay with M14 melanoma, 22.2%; with HCT-15 colon, 7.46% (active); with HT29 colon, 3.59% (active). Moreover, the growth is 11.5% in the assay with SNB-75 CNS; 13.5% in the assay with U251 CNS; 18.2% in the assay on PC-3 prostate; -58% (active) in the assay on SK-MEL-5 melanoma; -28.6% (active) in the assay with UACC-62 melanoma; 38.9% with SK-MEL-28 melanoma.
Consider `O=c1onc(-c2cc3ccccc3nc2Cl)n1-c1cccc2ccccc12`, for which the growth is 80.7% in the assay with DU-145 prostate; 17.6% with K-562 leukemia; 55.3% in the assay with MALME-3M melanoma; 29.7% in the assay on MDA-MB-231 breast; 43.5% with RXF 393 renal; 73.8% in the assay on SF-268 CNS. For the same compound, the growth with SF-295 CNS was 15.5%; with SF-539 CNS, 52.6%; in the assay on UACC-257 melanoma, 70.7%; in the assay on M14 melanoma, 38.3%; with HCT-15 colon, 21.6%; with HT29 colon, 39.6%. The growth with SNB-75 CNS is 8% (active); in the assay with U251 CNS, 54.8%; in the assay with PC-3 prostate, 40.4%; with SK-MEL-5 melanoma it was 3.23% (active); in the assay with LOX IMVI melanoma it was 42%; with SK-MEL-28 melanoma it was 55.9%.
On to `O=C(c1ccc(OCCN2CCOCC2)cc1)C1[C@H](c2ccc(Cl)cc2)[C@@H](c2ccccc2)NC12C(=O)Nc1ccc(Cl)cc12` (some centres undefined), for which the growth is 45.8% in the assay with DU-145 prostate; 4.95% (active) in the assay on K-562 leukemia; 69.3% in the assay with MALME-3M melanoma; 28.7% in the assay with MDA-MB-231 breast; 2.65% (active) with RXF 393 renal; 43.8% with SF-268 CNS. Besides, the growth with SF-295 CNS is 27.4%; in the assay with SF-539 CNS it was 41.5%; with UACC-257 melanoma it was 45.4%; in the assay with M14 melanoma, 23.2%; in the assay on HCT-15 colon, 16.2%; in the assay on HT29 colon, -75.4% (active). The growth is 41% in the assay on SNB-19 CNS; 25.3% in the assay with U251 CNS; 6.16% (active) with PC-3 prostate; 51.6% in the assay on SK-MEL-5 melanoma; 40.1% in the assay with UACC-62 melanoma; -45.5% (active) in the assay with LOX IMVI melanoma. Further, the growth with SK-MEL-28 melanoma is 51.7%.
For the compound `Cn1cc(-c2cc(N)n3nc(-c4cn(C)c5ncccc45)cc3n2)c2cccnc21`, the growth with DU-145 prostate is 83.2%; in the assay with K-562 leukemia, 5.55% (active); in the assay with MALME-3M melanoma it was 97.3%; in the assay with MDA-MB-231 breast it was -22.4% (active); in the assay on RXF 393 renal it was 58.8%; in the assay with SF-268 CNS it was 92.7%. Moreover, the growth in the assay on SF-295 CNS is 62.6%; in the assay on SF-539 CNS it was 84.2%; in the assay with UACC-257 melanoma it was 100%; in the assay with M14 melanoma, 93.1%; in the assay with HCT-15 colon, -91.7% (active); in the assay on HT29 colon, -66.7% (active). The growth with SNB-19 CNS was 101%; in the assay on U251 CNS, -46.1% (active); with PC-3 prostate, 79.7%; in the assay with SK-MEL-5 melanoma, 68.4%; in the assay on UACC-62 melanoma it was 102%; in the assay with LOX IMVI melanoma it was -100% (active). Besides, in the assay with SK-MEL-28 melanoma, the growth is 106%.
`Cc1cc(=O)oc2cc(OCCCCOc3ccc(/C=C/C(=O)Nc4ccccc4N)cc3)ccc12`: the growth in the assay with DU-145 prostate is 65.7%; with K-562 leukemia, 35%; with MALME-3M melanoma, 90.8%; in the assay on MDA-MB-231 breast it was 48.2%; with RXF 393 renal, 90.9%; in the assay with SF-268 CNS it was 49.4%. In addition, the growth is 63.1% in the assay with SF-295 CNS; 53.1% with SF-539 CNS; 82.4% in the assay with UACC-257 melanoma; 79.5% in the assay on M14 melanoma; 75.8% in the assay on HCT-15 colon; 91.4% in the assay with HT29 colon. For the same compound, the growth in the assay with SNB-75 CNS is 67%; in the assay on U251 CNS it was 60.2%; in the assay with PC-3 prostate, 61%; in the assay on SK-MEL-5 melanoma it was -66.1% (active); with UACC-62 melanoma, 69.2%; in the assay with SK-MEL-28 melanoma it was 81.2%.
On to `COc1c(F)ccc(C(=O)Nc2ccc3nc(NC(=O)C4CCCN(S(=O)(=O)c5cccc(Cl)c5)C4)sc3c2)c1F` (centres undefined), for which the growth is 90.5% with DU-145 prostate; 53.8% in the assay with K-562 leukemia; 97.6% in the assay on MALME-3M melanoma; 87.9% with MDA-MB-231 breast; -6.85% (active) with RXF 393 renal; 86.9% in the assay on SF-268 CNS. For the same compound, the growth was 78.7% with SF-295 CNS; 70.7% in the assay on SF-539 CNS; 84.7% in the assay with UACC-257 melanoma; 84.7% in the assay with M14 melanoma; 68.9% in the assay with HCT-15 colon; 82.2% with HT29 colon. In addition, the growth was 80.4% in the assay on SNB-19 CNS; 71.5% in the assay with U251 CNS; 57.7% with PC-3 prostate; 79.6% with SK-MEL-5 melanoma; 78.6% with UACC-62 melanoma; 79.6% with LOX IMVI melanoma. In the assay on SK-MEL-28 melanoma, the growth is 92.1%.
Turning to `CC(=O)OC[C@@]1(C)C2CC[C@]3(C)C(CC=C4C5CC(C)(C)CC[C@]5(C(=O)Nc5cccc(C)c5)CC[C@]43C)[C@@]2(C)C[C@@H](OC(C)=O)[C@@H]1OC(C)=O` (some centres undefined), the growth was 48.3% in the assay on DU-145 prostate; 21.5% with K-562 leukemia; 61.3% in the assay on MALME-3M melanoma; 67.7% in the assay with MDA-MB-231 breast; 85.4% in the assay with RXF 393 renal; 56.2% in the assay with SF-268 CNS. In addition, the growth was 27.4% in the assay with SF-295 CNS; 42% with SF-539 CNS; 24.7% in the assay with UACC-257 melanoma; 49.8% in the assay on M14 melanoma; 30.9% with HCT-15 colon; 25.5% with HT29 colon. Besides, the growth in the assay on SNB-75 CNS is 67.9%; in the assay on U251 CNS it was 40.6%; with PC-3 prostate, 29.4%; in the assay with SK-MEL-5 melanoma, 3.77% (active); with UACC-62 melanoma, 45.4%; with LOX IMVI melanoma, 11.6%. The growth in the assay on SK-MEL-28 melanoma is 62.3%.
